From PubChem BioAssay (EPA / NIEHS)
The source made the active and inactive calls. The calls were made as follows: active = hit-call score of the fitted dose curve at least 0.9, where 1 is the maximum; inactive = score below 0.9.

How the values were obtained:
Conditions in all cases: mRNA level, 48 h; actives raise or lower the signal
[1] = read-out: Interleukin 6 Receptor (IL6R), IL6R (gene 3570); experiment: LTEA_HepaRG_IL6R: Life Technologies and Expression Analysis (LTEA) Assay for Interleukin 6 Receptor (IL6R) using HepaRG (AID 2283510);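 as to AC50: differentiated human HepaRG liver cells in serum-free induction medium; TaqMan qRT-PCR signal normalized to ACTB GAPDH and POLR2A housekeeping genes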
Summary of the method: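 Cells were thawed, plated and cultured 48 h, then medium was changed to serum-free induction medium. Chemicals were added in duplicate (100 uM top, half-log steps, 0.5% DMSO) for 48 h. Lysates were analyzed by qRT-PCR for IL6R expression.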

[2] = read-out: Potassium channel subfamily K member 1 (KCNK1), KCNK1 (gene 3775); experiment: LTEA_HepaRG_KCNK1: Life Technologies and Expression Analysis (LTEA) Assay for Potassium channel subfamily K member 1 (KCNK1) using HepaRG (AID 2283511)
Summary of the method: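 HepaRG, 48 h exposure, 8-pt half-log series top 100 uM, 0.5% DMSO vehicle, duplicates. Readout: KCNK1 transcript by qRT-PCR (Fluidigm array), housekeeping-normalized; bidirectional curve fit relative to DMSO baseline.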

[3] = read-out: Keratin 19 (KRT19), KRT19 (gene 3880); experiment: LTEA_HepaRG_KRT19: Life Technologies and Expression Analysis (LTEA) Assay for Keratin 19 (KRT19) using HepaRG (AID 2283512)
Summary of the method: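 Differentiated HepaRG cells in serum-free induction medium, exposed 48 h in duplicate to 8 half-log concentrations up to 100 uM in 0.5% DMSO. KRT19 mRNA by qRT-PCR, normalized to ACTB, GAPDH, POLR2A; bidirectional fit vs DMSO.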

[4] = read-out: JUN Transcription Factor, JUN (gene 3725); experiment: LTEA_HepaRG_JUN: Life Technologies and Expression Analysis (LTEA) Assay for JUN Transcription Factor using HepaRG (AID 2283513)
Summary of the method: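 Read-out is JUN transcript level by TaqMan qRT-PCR, normalized to ACTB, GAPDH and POLR2A, after 48 h chemical treatment of HepaRG cells. Concentration-response spanned eight half-log points up to 100 uM in 0.5% DMSO.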

[5] = read-out: Lipase C (LIPC), LIPC (gene 3990); experiment: LTEA_HepaRG_LIPC: Life Technologies and Expression Analysis (LTEA) Assay for Lipase C (LIPC) using HepaRG (AID 2283514)
Summary of the method: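 HepaRG, 48 h exposure, 8-pt half-log series from 100 uM in 0.5% DMSO, duplicates. Readout: LIPC mRNA by Fluidigm qRT-PCR, housekeeping-normalized (ACTB/GAPDH/POLR2A). Gain or loss fitted bidirectionally against DMSO baseline.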

[6] = read-out: Lipoprotein lipase (LPL), LPL (gene 4023); experiment: LTEA_HepaRG_LPL: Life Technologies and Expression Analysis (LTEA) Assay for Lipoprotein lipase (LPL) using HepaRG (AID 2283515)
Summary of the method: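 HepaRG, 48 h exposure, 8-pt half-log dilutions from 100 uM, 0.5% DMSO vehicle, duplicates; qRT-PCR (Fluidigm array) of LPL mRNA vs housekeeping genes; bidirectional curve fit relative to DMSO baseline.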

[7] = read-out: MicroRNA 122 (MIR122), gene 406906; experiment: LTEA_HepaRG_MIR122: Life Technologies and Expression Analysis (LTEA) Assay for MicroRNA 122 (MIR122) using HepaRG (AID 2283516); also: the transcript read is the microRNA miR-122
Summary of the method: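 Human liver HepaRG cultures receive test chemicals for 48 h at eight half-log concentrations from 100 uM. Expression is quantified by qRT-PCR with ACTB/GAPDH/POLR2A normalization and fitted bidirectionally against 0.5% DMSO.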

[8] = read-out: matrix metalloproteinase-10 (MMP10), MMP10 (gene 4319); experiment: LTEA_HepaRG_MMP10: Life Technologies and Expression Analysis (LTEA) Assay for matrix metalloproteinase-10 (MMP10) using HepaRG (AID 2283517)
Summary of the method: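 Transcript levels come from Fluidigm qRT-PCR normalized to three housekeeping genes, with curves fitted bidirectionally against 0.5% DMSO. Human HepaRG cells were dosed for 48 hours at concentrations up to 100 uM.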

MYC, MYC (gene 4609) = experiment: LTEA_HepaRG_MYC: Life Technologies and Expression Analysis (LTEA) Assay for MYC using HepaRG (AID 2283518)
Summary of the method: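 Differentiated HepaRG cells exposed 48 h in serum-free induction medium to 8 concentrations (top 100 uM, half-log steps; 0.5% DMSO), duplicate. MYC mRNA measured by Fluidigm qRT-PCR, normalized to ACTB, GAPDH, POLR2A; bidirectional fit versus DMSO.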

[9] = read-out: matrix metalloproteinase-3 (MMP3), MMP3 (gene 4314); experiment: LTEA_HepaRG_MMP3: Life Technologies and Expression Analysis (LTEA) Assay for matrix metalloproteinase-3 (MMP3) using HepaRG (AID 2283519)
Summary of the method: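 qRT-PCR read-out of MMP3 mRNA (normalised to three housekeeping genes) in HepaRG liver cells after 48 h chemical exposure; 8-point half-log series, top 100 uM, 0.5% DMSO vehicle. Bidirectional curve fitting against DMSO baseline.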

[10] = read-out: Paternally Expressed 10 (PEG10), PEG10 (gene 23089); experiment: LTEA_HepaRG_PEG10: Life Technologies and Expression Analysis (LTEA) Assay for Paternally Expressed 10 (PEG10) using HepaRG (AID 2283520);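 as to AC50: PEG10 transcript by qRT-PCR normalised to ACTB GAPDH and POLR2A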
Summary of the method: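 Human HepaRG cultures are dosed for 48 h across an eight-point half-log series starting at 100 uM, with 0.5% DMSO as vehicle and baseline. Gain or loss of PEG10 transcript is measured by qRT-PCR and fitted in both directions.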

[11] = read-out: Nuclear factor NF-kappa-B p105 subunit (Homo sapiens) (UniProt P19838); experiment: LTEA_HepaRG_NFKB1: Life Technologies and Expression Analysis (LTEA) Assay for Nuclear Factor Kappa B Subunit 1 (NFKB1) using HepaRG (AID 2283521);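 also: differentiated human HepaRG liver cells in serum-free induction medium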
Summary of the method: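 NFKB1 transcript was measured by TaqMan qRT-PCR on Fluidigm arrays, normalised to three housekeeping genes and fitted in both directions against 0.5% DMSO. HepaRG cells were dosed in duplicate for 48 h in serum-free induction medium, eight half-log steps from 100 uM.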

[12] = read-out: Protein phosphatase 2A (PPP2R4), PTPA (gene 5524); experiment: LTEA_HepaRG_PPP2R4: Life Technologies and Expression Analysis (LTEA) Assay for Protein phosphatase 2A (PPP2R4) using HepaRG (AID 2283522)
Summary of the method: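 Cells were plated, cultured 48 h, switched to serum-free induction medium, then dosed for 48 h (8 points, max 100 uM, 0.5% DMSO). RNA was isolated and PPP2R4 expression measured by TaqMan qRT-PCR.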

[13] = read-out: Phosphatase and tensin (PTEN), PTEN (gene 5728); experiment: LTEA_HepaRG_PTEN: Life Technologies and Expression Analysis (LTEA) Assay for Phosphatase and tensin (PTEN) using HepaRG (AID 2283523)
Summary of the method: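 HepaRG, 48 h exposure, 8-pt half-log series from 100 uM top, 0.5% DMSO vehicle, duplicates. Readout: Fluidigm qRT-PCR of PTEN transcript; housekeeping normalization (ACTB, GAPDH, POLR2A). Gain or loss fitted relative to DMSO baseline.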

[14] = read-out: solute carrier (SLC22A1), SLC22A1 (gene 6580); experiment: LTEA_HepaRG_SLC22A1: Life Technologies and Expression Analysis (LTEA) Assay for solute carrier (SLC22A1) using HepaRG (AID 2283524);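 as to AC50: differentiated human HepaRG liver cells in serum-free induction medium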
Summary of the method: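 qRT-PCR readout (TaqMan, Fluidigm arrays) of SLC22A1 transcript, normalized to three housekeeping genes; bidirectional curve fit relative to 0.5% DMSO vehicle. Differentiated human HepaRG cells, 48 h chemical exposure, top concentration 100 uM, half-log steps, eight points.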

[15] = read-out: Pyruvate Dehydrogenase Kinase 4 (PDK4), PDK4 (gene 5166); experiment: LTEA_HepaRG_PDK4: Life Technologies and Expression Analysis (LTEA) Assay for Pyruvate Dehydrogenase Kinase 4 (PDK4) using HepaRG (AID 2283525)
Summary of the method: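 HepaRG (human liver line), 48 h chemical exposure, 8-pt half-log CRC top 100 uM, 0.5% DMSO vehicle, duplicates. Readout: TaqMan qRT-PCR of PDK4 mRNA, housekeeping-normalized; gain/loss fit relative to DMSO baseline.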

[16] = read-out: NAD(P)H dehydrogenase [quinone] 1 (NQO1), NQO1 (gene 1728); experiment: LTEA_HepaRG_NQO1: Life Technologies and Expression Analysis (LTEA) Assay for NAD(P)H dehydrogenase [quinone] 1 (NQO1) using HepaRG (AID 2283526)
Summary of the method: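 Transcript induction or suppression is quantified by qRT-PCR in human HepaRG liver cells dosed for 48 hours. Eight half-log concentrations topping at 100 uM are used, with 0.5% DMSO as vehicle and baseline.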

[17] = read-out: Nuclear factor erythroid 2-related factor 2 (Homo sapiens) (UniProt Q16236); experiment: LTEA_HepaRG_NFE2L2: Life Technologies and Expression Analysis (LTEA) Assay for Nuclear factor erythroid 2-related factor 2 (NFE2L2) Transcription Factor using HepaRG (AID 2283527)
Summary of the method: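 HepaRG, 48 h dosing, 8-pt half-log series from 100 uM in 0.5% DMSO, duplicates. Read-out: NFE2L2 mRNA by qRT-PCR (ACTB/GAPDH/POLR2A normalization). Bidirectional curve fit vs DMSO baseline.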

[18] = read-out: succinate dehydrogenase complex iron sulfur subunit B (SDHB), SDHB (gene 6390); experiment: LTEA_HepaRG_SDHB: Life Technologies and Expression Analysis (LTEA) Assay for succinate dehydrogenase complex iron sulfur subunit B (SDHB) using HepaRG (AID 2283528)
Summary of the method: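 SDHB transcript level read by TaqMan qRT-PCR, housekeeping-normalised (ACTB, GAPDH, POLR2A), after 48 h chemical treatment of plated HepaRG cells; eight concentrations top 100 uM, half-log steps, 0.5% DMSO, duplicates; fitted both directions against DMSO.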

[19] = read-out: Signal transducer and activator of transcription 3 (Homo sapiens) (UniProt P40763); experiment: LTEA_HepaRG_STAT3: Life Technologies and Expression Analysis (LTEA) Assay for Signal transducer and activator of transcription (STAT3) using HepaRG (AID 2283529)
Summary of the method: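 HepaRG, 48 h exposure, 8-pt half-log series (top 100 uM), 0.5% DMSO vehicle, duplicates. Readout: STAT3 transcript by Fluidigm qRT-PCR, housekeeping-normalized; bidirectional fit vs DMSO baseline.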

Measured: AC50

Sequence of Nuclear factor erythroid 2-related factor 2 (Homo sapiens) (Q16236 whole entry, looked up): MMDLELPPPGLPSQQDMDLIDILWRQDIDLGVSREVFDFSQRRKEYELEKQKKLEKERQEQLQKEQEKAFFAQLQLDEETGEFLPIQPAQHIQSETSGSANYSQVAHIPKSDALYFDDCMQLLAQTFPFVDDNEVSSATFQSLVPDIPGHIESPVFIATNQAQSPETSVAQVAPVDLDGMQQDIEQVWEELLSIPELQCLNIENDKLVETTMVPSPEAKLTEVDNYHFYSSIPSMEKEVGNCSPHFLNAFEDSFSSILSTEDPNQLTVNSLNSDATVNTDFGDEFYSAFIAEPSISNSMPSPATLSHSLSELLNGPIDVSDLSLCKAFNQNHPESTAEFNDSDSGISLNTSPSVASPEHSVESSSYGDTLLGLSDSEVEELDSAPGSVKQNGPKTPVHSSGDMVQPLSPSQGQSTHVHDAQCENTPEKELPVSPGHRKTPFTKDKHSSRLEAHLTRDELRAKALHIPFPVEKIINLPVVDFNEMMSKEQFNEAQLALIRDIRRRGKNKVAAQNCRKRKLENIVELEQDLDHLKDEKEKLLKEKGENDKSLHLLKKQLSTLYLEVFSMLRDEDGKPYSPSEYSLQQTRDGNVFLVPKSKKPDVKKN
Sequence of Signal transducer and activator of transcription 3 (Homo sapiens) (P40763 whole entry, looked up): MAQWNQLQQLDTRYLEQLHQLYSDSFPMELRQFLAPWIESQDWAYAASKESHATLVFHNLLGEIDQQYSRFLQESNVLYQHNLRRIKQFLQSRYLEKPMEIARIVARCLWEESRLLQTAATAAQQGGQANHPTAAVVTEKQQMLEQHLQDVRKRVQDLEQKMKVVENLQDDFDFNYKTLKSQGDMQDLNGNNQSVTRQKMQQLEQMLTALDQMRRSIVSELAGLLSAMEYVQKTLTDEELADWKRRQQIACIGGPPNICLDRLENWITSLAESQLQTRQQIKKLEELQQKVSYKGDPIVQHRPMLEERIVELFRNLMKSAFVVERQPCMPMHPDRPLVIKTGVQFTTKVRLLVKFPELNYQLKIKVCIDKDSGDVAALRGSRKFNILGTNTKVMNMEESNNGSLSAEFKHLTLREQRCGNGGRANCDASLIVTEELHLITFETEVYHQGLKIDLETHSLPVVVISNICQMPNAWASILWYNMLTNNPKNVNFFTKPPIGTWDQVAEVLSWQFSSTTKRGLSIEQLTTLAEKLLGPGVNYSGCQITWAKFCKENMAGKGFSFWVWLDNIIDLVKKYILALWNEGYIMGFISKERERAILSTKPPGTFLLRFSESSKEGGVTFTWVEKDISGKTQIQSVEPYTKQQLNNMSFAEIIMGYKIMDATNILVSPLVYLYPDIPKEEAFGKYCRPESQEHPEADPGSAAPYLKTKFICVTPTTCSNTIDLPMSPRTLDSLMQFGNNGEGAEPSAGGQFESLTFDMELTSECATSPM
Sequence of Nuclear factor NF-kappa-B p105 subunit (Homo sapiens) (P19838 whole entry, looked up): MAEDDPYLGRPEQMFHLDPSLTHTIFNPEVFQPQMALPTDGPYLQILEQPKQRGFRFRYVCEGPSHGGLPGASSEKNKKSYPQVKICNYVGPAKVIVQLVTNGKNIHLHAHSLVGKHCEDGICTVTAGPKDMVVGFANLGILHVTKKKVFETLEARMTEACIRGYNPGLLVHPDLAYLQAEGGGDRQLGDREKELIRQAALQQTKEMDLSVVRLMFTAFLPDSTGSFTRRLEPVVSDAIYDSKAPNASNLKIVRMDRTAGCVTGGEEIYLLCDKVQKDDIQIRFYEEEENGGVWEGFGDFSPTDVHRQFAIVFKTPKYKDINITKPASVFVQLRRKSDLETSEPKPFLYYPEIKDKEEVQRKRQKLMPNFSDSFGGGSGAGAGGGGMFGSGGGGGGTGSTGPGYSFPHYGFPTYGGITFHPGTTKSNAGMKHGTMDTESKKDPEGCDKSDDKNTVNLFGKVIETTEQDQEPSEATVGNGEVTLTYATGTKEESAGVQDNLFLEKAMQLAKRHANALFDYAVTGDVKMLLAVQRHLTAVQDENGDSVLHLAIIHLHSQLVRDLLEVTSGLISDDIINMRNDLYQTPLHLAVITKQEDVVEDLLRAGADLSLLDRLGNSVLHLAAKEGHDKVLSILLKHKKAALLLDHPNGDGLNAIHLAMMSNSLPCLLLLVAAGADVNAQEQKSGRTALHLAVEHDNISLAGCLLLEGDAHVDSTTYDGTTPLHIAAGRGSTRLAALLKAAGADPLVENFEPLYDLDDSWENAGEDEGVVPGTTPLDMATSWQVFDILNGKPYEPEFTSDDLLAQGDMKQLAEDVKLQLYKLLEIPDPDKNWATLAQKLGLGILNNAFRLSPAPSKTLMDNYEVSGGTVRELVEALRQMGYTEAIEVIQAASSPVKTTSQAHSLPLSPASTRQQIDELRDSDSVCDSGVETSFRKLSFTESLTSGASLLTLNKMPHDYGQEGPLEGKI

Nc1ccc(Oc2ccc(N)cc2)cc1
inactive: all assays above

O=C(Nc1ccccc1)c1ccccc1I
active: [3] 22.6 µM | [5] 50 µM | [7] 50 µM | MYC, MYC (gene 4609) 41.6 µM | [10] 31.2 µM | [14] 31.1 µM | [15] 9.92 µM | [17] 77.6 µM
inactive: all other assays above

c1ccc(N=Nc2ccccc2)cc1
not listed: [19]
inactive: all other assays above

CC(C)N(Cc1ccccc1)C(=O)C(C)(C)C
active: [10] 28.8 µM
not listed: [16]
inactive: all other assays above

OCCOCCO
not listed: [11]
inactive: all other assays above

CO[C@@H]1[C@H](OC(=O)NC(=O)CCl)CC[C@]2(CO2)[C@H]1[C@@]1(C)O[C@@H]1CC=C(C)C
inactive: all assays above

CCCCOC(=O)c1ccccc1C(=O)OCc1ccccc1
active: [12] 0.349 µM
inactive: all other assays above

Brc1ccc(Oc2ccccc2)cc1
inactive: all assays above

Cc1cc(N=Nc2ccccc2C)ccc1N
active: [1] 2.45 µM | [3] 17.2 µM | [5] 3.22 µM | [6] 4.4 µM | [7] 3.67 µM | MYC, MYC (gene 4609) 5.49 µM | [9] 12.2 µM | [10] 4.04 µM | [12] 2.35 µM | [13] 4.12 µM | [14] 4.83 µM | [15] 2.39 µM | [17] 9.92 µM
inactive: [2] | [4] | [8] | [11] | [16] | [18] | [19]

Cc1cccc(N)c1N
active: [3] 21.3 µM | [5] 58.7 µM | [6] 35.8 µM | [7] 50 µM | [10] 50 µM | [14] 47.4 µM | [19] 9.92 µM
not listed: [16]
inactive: all other assays above

O=C(Oc1ccc(Br)cc1)N1CCN2CCC1CC2
active: [6] 74.4 µM
not listed: [16]
inactive: all other assays above

O=[N+]([O-])C(Br)(CO)CO
not listed: [16]
inactive: all other assays above

Nc1ccc(N=Nc2ccccc2)cc1
active: [1] 13 µM | [3] 50 µM | [5] 12.8 µM | [6] 22.3 µM | [7] 18.1 µM | [10] 18.4 µM | [12] 21.1 µM | [13] 25 µM | [14] 13.6 µM | [15] 13.4 µM | [18] 18.8 µM
inactive: [2] | [4] | [8] | MYC, MYC (gene 4609) | [9] | [16] | [17] | [19]

N#CC(Br)(Br)C(N)=O
inactive: all assays above
